# Source: PubChem BioAssay
# The source made the active and inactive calls. Unless noted, no rule for the calls is given here. Where a SMILES comes first, the peptide text is derived from it. The star is where a group is joined. Cbz = O=C(OCc1ccccc1)*; CH2F = FC*
# Columns and labels:
# [1] = sensitizers of A549 cells to miR-34 induction, primary screen, imaging, A549 dox-inducible miR-34, nuclei and caspase counts (AID 1347080;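 active = compounds whose cell count with miR-34 switched on is under 0.7 times the count with it off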); conditions: A549 miR-34 inducible, Hoechst nuclei count, 48 h
# [2] = inhibitors of Cryptococcus chitosan production, flow cytometry, Cibacron Brilliant Red staining (AID 1347148); conditions: Cryptococcus neoformans chitosan, stronger effect = lower value; at 10 µM unless noted;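 also: compound exposure lasted three days at 37 degrees C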
# [3] = hESC survival regulators, cell-based (AID 493140); conditions: human embryonic stem cell survival screen; stronger effect = higher value;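 also: cells exposed to compounds for four days before counting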
# [4] = circadian clock period modulators, cell-based, LOPAC library, luminescence reporter (AID 2774); conditions: circadian reporter cells, at 7 µM, actives lie on both sides;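 also: values are relative to mean of DMSO wells on each plate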
# [5] = ovarian cancer cell viability with rucaparib, profiling panel, oncology-focused library, rucaparib conditional (AID 1508598;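 active = normalized viability below 100% at a tested concentration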); conditions: patient-derived ovarian cancer cells, CellTiter-Glo viability, 144 h, stronger effect = lower value
# [6] = stronger effect = lower value, cell number ratio, induced over uninduced
# [7] = measured here: relative caspase fold change +Dox/-Dox
# [8] = measured here: total cells with miR-34 induction, stronger effect = lower value
# [9] = measured here: total cells without miR-34 induction
smiles,measurement,setting,value
CCCCC[C@H](O)CC(=O)CCc1ccc(O)c(OC)c1,fold change,[1]; [6],0.985 (inactive)
same,fold change,[1]; [7],0.961
same,cell count,[1]; [8],5360
same,cell count,[1]; [9],5440
same,fold fluorescence,[2],5.62 [at 169.8 µM] (inactive)
COC(=O)/C=C/c1ccc(C(=O)NCC(=O)N[C@@H](CCC(=O)OC)C(=O)N[C@@H](CC(C)C)C(N)=O)cc1,fold change,[1]; [6],0.902 (inactive)
same,fold change,[1]; [7],1.99
same,cell count,[1]; [8],5510
same,cell count,[1]; [9],6100
same,fold fluorescence,[2],4.66 [at 96.4 µM] (inactive)
CCCC[C@@H](C)/C=C(C)/C=C(\C)C(=O)NC1=C[C@@](O)(/C=C/C=C/C=C/C(=O)NC2=C(O)CCC2=O)[C@@H]2O[C@@H]2C1=O,fold change,[1]; [6],1.01 (inactive)
same,fold change,[1]; [7],1.03
same,cell count,[1]; [8],1310
same,cell count,[1]; [9],1290
same,fold fluorescence,[2],7.73 [at 90.8 µM] (inactive)
CC(=O)N[C@@H](CSC/C=C(\C)CCC=C(C)C)C(=O)O,survival,[3],97.5 (inactive)
same,fold change,[1]; [6],0.983 (inactive)
same,fold change,[1]; [7],1.12
same,cell count,[1]; [8],5900
same,cell count,[1]; [9],6000
same,fold fluorescence,[2],5.25 (inactive)
CCCCC/C=C\C/C=C\C/C=C\CC1OC1CCCC(=O)O (stereo not drawn),survival,[3],114 (inactive)
same,fold change,[1]; [6],0.939 (inactive)
same,fold change,[1]; [7],1.34
same,cell count,[1]; [8],5900
same,cell count,[1]; [9],6280
same,fold fluorescence,[2],4.93 [at 1 µM] (inactive)
CCCCCCCCCCCCCCCC(=O)N[C@@H](COP(=O)(O)O)C(=O)O,survival,[3],91.8 (inactive)
same,fold change,[1]; [6],0.975 (inactive)
same,fold change,[1]; [7],1.1
same,cell count,[1]; [8],5800
same,cell count,[1]; [9],5940
same,fold fluorescence,[2],4.28 (inactive)
COCc1cc(O)c(O)c(O)c1-c1c(COC)cc(O)c(O)c1O,survival,[3],106 (inactive)
same,fold change,[1]; [6],1.2 (inactive)
same,fold change,[1]; [7],0.626
same,cell count,[1]; [8],3710
same,cell count,[1]; [9],3100
same,fold fluorescence,[2],5.4 [at 147.8 µM] (inactive)
CCCCCCCCCCCCC/C=C/[C@@H](O)[C@H](CO)NC(=O)CCCCCCCCCCCCCCC,survival,[3],62.8 (inactive)
same,fold change,[1]; [6],1.03 (inactive)
same,fold change,[1]; [7],1.04
same,cell count,[1]; [8],5360
same,cell count,[1]; [9],5200
same,fold fluorescence,[2],6.35 (inactive)
CCCCC[C@H](O)/C=C/C=C\C/C=C\C/C=C\CCCC(=O)O,survival,[3],53.7 (inactive)
same,fold change,[1]; [6],1.03 (inactive)
same,fold change,[1]; [7],1.58
same,cell count,[1]; [8],5880
same,cell count,[1]; [9],5700
same,fold fluorescence,[2],4.64 [at 1 µM] (inactive)
N#CC(C#N)=C(N)/C(C#N)=C/c1ccc2[nH]ccc2c1,survival,[3],107 (inactive)
same,fold change,[1]; [6],1.01 (inactive)
same,fold change,[1]; [7],0.81
same,cell count,[1]; [8],5080
same,cell count,[1]; [9],5030
same,fold fluorescence,[2],3.69 [at 192.8 µM] (inactive)
N#Cc1c(-c2ccccc2)no[n+]1[O-],period change,[4],-0.17 h (inactive)
same,fold change,[1]; [6],1.56 (inactive)
same,fold change,[1]; [7],1
same,cell count,[1]; [8],1090
same,cell count,[1]; [9],700
same,fold fluorescence,[2],6.16 [at 267.2 µM] (inactive)
CCCCC[C@H](O)/C=C/C=C\C=C\C=C\[C@@H](O)[C@@H](O)CCCC(=O)O,survival,[3],89.1 (inactive)
same,fold change,[1]; [6],0.912 (inactive)
same,fold change,[1]; [7],1.26
same,cell count,[1]; [8],5670
same,cell count,[1]; [9],6220
same,fold fluorescence,[2],4.45 [at 1 µM] (inactive)
CC(C)n1cnc2c(NCc3ccccc3)nc(NCCO)nc21,survival,[3],106 (inactive)
same,fold change,[1]; [6],1.14 (inactive)
same,fold change,[1]; [7],1.24
same,cell count,[1]; [8],2020
same,cell count,[1]; [9],1780
same,fold fluorescence,[2],3.89 [at 153.2 µM] (inactive)
Clc1ccc2ncnc(NCc3ccc4c(c3)OCO4)c2c1,fold change,[1]; [6],0.968 (inactive)
same,fold change,[1]; [7],1.41
same,cell count,[1]; [8],3640
same,cell count,[1]; [9],3760
same,fold fluorescence,[2],6.11 [at 159.4 µM] (inactive)
CCCCCCCCCCC/C=C\C/C=C\CCCC(=O)O,survival,[3],98.8 (inactive)
same,fold change,[1]; [6],0.918 (inactive)
same,fold change,[1]; [7],0.921
same,cell count,[1]; [8],5350
same,cell count,[1]; [9],5820
same,fold fluorescence,[2],4.42 (inactive)
CCCCC[C@H](O)/C=C/C=C\CCCCCCCC(=O)O,survival,[3],87.8 (inactive)
same,fold change,[1]; [6],0.929 (inactive)
same,fold change,[1]; [7],1.14
same,cell count,[1]; [8],5740
same,cell count,[1]; [9],6180
same,fold fluorescence,[2],6.42 [at 1 µM] (inactive)
COC(=O)C[C@H](NC(=O)[C@H](C)NC(=O)[C@@H](NC(=O)OCc1ccccc1)C(C)C)C(=O)CF (Cbz-Val-Ala-Asp(OMe)-CH2F),fold change,[1]; [6],0.848 (inactive)
same,fold change,[1]; [7],0.772
same,cell count,[1]; [8],5320
same,cell count,[1]; [9],6270
same,fold fluorescence,[2],3.45 [at 107 µM] (inactive)
same,viability,"[5]; at 0.000305 µM, OCI-C5x cells, with rucaparib 10 µM, 100% = cells with rucaparib alone",111% (inactive)
same,viability,"[5]; at 0.000305 µM, OCI-C5x cells, without rucaparib",113% (inactive)
same,viability,"[5]; at 0.000305 µM, OCI-P5x cells, with rucaparib 20 µM, 100% = cells with rucaparib alone",101% (inactive)
same,viability,"[5]; at 0.000305 µM, OCI-P5x cells, without rucaparib",108% (inactive)
same,viability,"[5]; at 0.00122 µM, OCI-C5x cells, with rucaparib 10 µM, 100% = cells with rucaparib alone",113% (inactive)
same,viability,"[5]; at 0.00122 µM, OCI-C5x cells, without rucaparib",122% (inactive)
same,viability,"[5]; at 0.00122 µM, OCI-P5x cells, with rucaparib 20 µM, 100% = cells with rucaparib alone",104% (inactive)
same,viability,"[5]; at 0.00122 µM, OCI-P5x cells, without rucaparib",107% (inactive)
same,viability,"[5]; at 0.00488 µM, OCI-C5x cells, with rucaparib 10 µM, 100% = cells with rucaparib alone",106% (inactive)
same,viability,"[5]; at 0.00488 µM, OCI-C5x cells, without rucaparib",114% (inactive)
same,viability,"[5]; at 0.00488 µM, OCI-P5x cells, with rucaparib 20 µM, 100% = cells with rucaparib alone",102% (inactive)
same,viability,"[5]; at 0.00488 µM, OCI-P5x cells, without rucaparib",112% (inactive)
same,viability,"[5]; at 0.0195 µM, OCI-C5x cells, with rucaparib 10 µM, 100% = cells with rucaparib alone",113% (inactive)
same,viability,"[5]; at 0.0195 µM, OCI-C5x cells, without rucaparib",119% (inactive)
same,viability,"[5]; at 0.0195 µM, OCI-P5x cells, with rucaparib 20 µM, 100% = cells with rucaparib alone",110% (inactive)
same,viability,"[5]; at 0.0195 µM, OCI-P5x cells, without rucaparib",102% (inactive)
same,viability,"[5]; at 0.0781 µM, OCI-C5x cells, with rucaparib 10 µM, 100% = cells with rucaparib alone",110% (inactive)
same,viability,"[5]; at 0.0781 µM, OCI-C5x cells, without rucaparib",120% (inactive)
same,viability,"[5]; at 0.0781 µM, OCI-P5x cells, with rucaparib 20 µM, 100% = cells with rucaparib alone",108% (inactive)
same,viability,"[5]; at 0.0781 µM, OCI-P5x cells, without rucaparib",111% (inactive)
same,viability,"[5]; at 0.313 µM, OCI-C5x cells, with rucaparib 10 µM, 100% = cells with rucaparib alone",104% (inactive)
same,viability,"[5]; at 0.313 µM, OCI-C5x cells, without rucaparib",118% (inactive)
same,viability,"[5]; at 0.313 µM, OCI-P5x cells, with rucaparib 20 µM, 100% = cells with rucaparib alone",96.2% (active)
same,viability,"[5]; at 0.313 µM, OCI-P5x cells, without rucaparib",107% (inactive)
same,viability,"[5]; at 1.25 µM, OCI-C5x cells, with rucaparib 10 µM, 100% = cells with rucaparib alone",117% (inactive)
same,viability,"[5]; at 1.25 µM, OCI-C5x cells, without rucaparib",115% (inactive)
same,viability,"[5]; at 1.25 µM, OCI-P5x cells, with rucaparib 20 µM, 100% = cells with rucaparib alone",103% (inactive)
same,viability,"[5]; at 1.25 µM, OCI-P5x cells, without rucaparib",106% (inactive)
same,viability,"[5]; at 5 µM, OCI-C5x cells, with rucaparib 10 µM, 100% = cells with rucaparib alone",115% (inactive)
same,viability,"[5]; at 5 µM, OCI-C5x cells, without rucaparib",119% (inactive)
same,viability,"[5]; at 5 µM, OCI-P5x cells, with rucaparib 20 µM, 100% = cells with rucaparib alone",106% (inactive)
same,viability,"[5]; at 5 µM, OCI-P5x cells, without rucaparib",108% (inactive)
COC(=O)[C@@H](N)CSC/C=C(\C)CC/C=C(\C)CCC=C(C)C,survival,[3],74.2 (inactive)
same,fold change,[1]; [6],0.927 (inactive)
same,fold change,[1]; [7],1.37
same,cell count,[1]; [8],6060
same,cell count,[1]; [9],6540
same,fold fluorescence,[2],4.53 (inactive)
CC1=C(/C=C/C(C)=C\C=C\C(C)=C\C(=O)O)C(C)(C)CCC1,survival,[3],82.2 (inactive)
same,fold change,[1]; [6],0.906 (inactive)
same,fold change,[1]; [7],1.46
same,cell count,[1]; [8],5680
same,cell count,[1]; [9],6260
same,fold fluorescence,[2],4.39 (inactive)
NCCNS(=O)(=O)c1cccc2cnccc12,period change,[4],0.39 h (inactive)
same,survival,[3],266 (active)
same,fold change,[1]; [6],1.1 (inactive)
same,fold change,[1]; [7],1.06
same,cell count,[1]; [8],3580
same,cell count,[1]; [9],3260
same,fold fluorescence,[2],3.25 [at 154.2 µM] (inactive)
